Source: PubChem BioAssay
M1 antag: blocks human M1 muscarinic receptor; 360,000 compounds, 1.3% hits; CHO-K1 hM1, Fluo-8 calcium fluorescence, ACh EC80 antagonist; inhibition, % at 3 µM; P11229;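 active = percent inhibition above its own plate's cutoff, namely the mean of that plate's compound wells plus 3 SD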;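 note: peak over basal fluorescence ratio during 140 s after agonist addition; 0% = ACh EC80 plus DMSO and 100% = DMSO alone without agonist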
Target sequence (P11229 whole entry, looked up): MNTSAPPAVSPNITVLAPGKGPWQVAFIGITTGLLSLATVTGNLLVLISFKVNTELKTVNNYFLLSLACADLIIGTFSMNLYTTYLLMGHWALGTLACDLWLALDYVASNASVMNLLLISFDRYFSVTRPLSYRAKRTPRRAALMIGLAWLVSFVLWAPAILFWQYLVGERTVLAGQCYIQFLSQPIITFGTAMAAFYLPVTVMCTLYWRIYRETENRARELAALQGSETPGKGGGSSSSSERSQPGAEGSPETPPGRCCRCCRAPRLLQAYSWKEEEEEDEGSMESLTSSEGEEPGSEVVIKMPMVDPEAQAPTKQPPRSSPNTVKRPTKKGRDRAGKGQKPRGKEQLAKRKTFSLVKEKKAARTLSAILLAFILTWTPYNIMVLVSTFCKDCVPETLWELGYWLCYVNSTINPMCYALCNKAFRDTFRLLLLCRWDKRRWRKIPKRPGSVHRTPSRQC
CHO-K1 Ca PAM: counter-screen for M1 PAMs: effect in parental CHO-K1 cells. ATP EC20, Fluo-8 calcium fluorescence; 0% at ATP EC20, 100% at ATP max. activation, % at 3 µM. 360,000 compounds, 0.02% hits. AID 602247;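 active = activation above the run cutoff, the mean activation of all test compounds plus 3 SD, cut at about 40% in these data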;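 note: peak over basal fluorescence ratio in a 140 s read after ATP addition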
M1 ag: activates human CHRM1 receptor; P11229; CHO-K1 hM1, Fluo-8 calcium fluorescence, agonist mode; 0% DMSO, 100% acetylcholine EC100; activation, % at 3 µM; 360,000 compounds, 0.33% hits; AID 588814;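 active = activation above the run's mean compound activation plus 3 SD, cut at about 16% in these data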;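 note: peak over basal fluorescence ratio within a 140 s kinetic read after compound addition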
CHO-K1 Ca antag: counter-screen for M1 antagonists: effect in parental CHO-K1 cells; 360,000 compounds, 0.6% hits; ATP-induced calcium, Fluo-8 fluorescence; inhibition, % at 3 µM; AID 602250;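 active = inhibition above a per-plate cutoff, the plate's mean sample inhibition plus 3 SD, cut at about 24% in these data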;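 note: 0% = DMSO plus EC80 ATP and 100% = DMSO alone without ATP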
M1 PAM: positive allosteric modulators of human M1 muscarinic receptor. 360,000 compounds, 0.088% hits. CHO-K1 hM1, Fluo-8 calcium fluorescence, ACh EC20; 0% = ACh EC20, 100% = maximal ACh. activation, % at 3 µM; in the data active = activation above about 19%, passing the limit was not always enough
CHO-K1 Ca ag: nonselective activator or artifact in parental CHO-K1 cells; activation, % at 3 µM; 360,000 compounds, 0.48% hits; AID 602248; Fluo-8 calcium fluorescence; scaled to maximal ATP response, vehicle zero; in the data active = activation above about 15%;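 note: untransfected CHO-K1 host cells lacking M1 receptor as counterscreen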
Active calls of the source: *; . = no result shown. Shown are actives, neighbours in structure and some others; about 2.3% of the full set was active somewhere.

SMILES	M1 antag	CHO-K1 Ca PAM	M1 ag	CHO-K1 Ca antag	M1 PAM	CHO-K1 Ca ag
CCCCc1ncc(CN2CCC(n3nccc3NC(=O)C(OC)c3ccccc3)CC2)[nH]1 (centres undefined)	-2	4	-5	-7	0	1
CCOc1ccc(C2C(C(=O)c3ccco3)=C(O)C(=O)N2CCCn2ccnc2)cc1OC (centres undefined)	-10	-2	-3	-4	7	1
O=C(Nc1ccc(Br)c2ccccc12)c1ccc2ccccc2c1O	23	-10	1	14	-14	18*
O=C1NC[C@@H](CCCCN2CCN(CCc3ccccc3)C(=O)C2=O)N(CCC2CCCCC2)C1=O	.	10	.	-26	.	1
Cc1c(C(C)C)c(=O)n(-c2ccc(S(=O)(=O)NCc3ccccc3)cc2)n1C	34*	-12	-6	25*	-20	8
COc1ccc(-c2ccc(CN3C(C(C)C)C(=O)N(Cc4cn(CC5CCCCC5)nn4)CCS3(=O)=O)cc2)cc1OC (centres undefined)	0	5	-2	-7	-2	1
Cc1ccc(OCC(=O)Nc2ccc(S(=O)(=O)N3CCOCC3)cc2)c([N+](=O)[O-])n1	-1	13	-8	-7	0	1
Cc1c(C(=O)OCC(=O)Nc2ccc(C(=O)N(C)C)cc2)oc2ccccc12	-8	6	-1	3	10	7
CSc1ncccc1C(=O)OCC(=O)NC1CCS(=O)(=O)C1 (centres undefined)	0	-1	-1	9	0	16*
CCCCNC(=S)N(C)/N=C/c1ccc(OCC(=O)Nc2ccc(OC)cc2)c(OC)c1	34*	-3	-1	18	-19	4
COCCCN1C(=O)C(CC(=O)NCc2cccc3ccccc23)CC(C(=O)N(C(C)C)C(C)C)=C1C (centres undefined)	-10	10	-3	5	11	1
Cc1cccc(Nc2nc(N)nc(CCl)n2)c1	-9	-3	-5	4	9	20*
CC(C)(C)c1ccc(C(=O)N2CCC2(C)C(=O)NCc2cccs2)cc1 (centres undefined)	-1	-9	0	0	-9	5
COc1cccc(CN(C)C(=O)c2cc(COc3ccc(-n4cncn4)cc3)on2)c1	12	-20	2	-3	-10	16*
Cc1cc2oc(C(=O)NCc3ccccc3)cc(=O)c2cc1C	81*	-12	-7	13	-31	-1
CC(NC(=O)c1ccccc1)C(=O)NC1CCCc2ccccc21 (centres undefined)	15	-21	-2	7	1	1
c1csc(CNc2nc(Oc3ccncc3)c3sccc3n2)c1	-20	14	-2	-7	10	1
Cc1ccc(S(=O)(=O)N2C[C@H]3C(=O)C[C@@H]4C(=O)N(c5ccccc5)C(=O)[C@@H]4[C@@H]3C[C@H]2c2cccc(Cl)c2)cc1	23	-1	-2	31*	-6	5
CC(=O)N1CCc2cc(Br)cc(S(=O)(=O)N3CCCCCC3)c21	-11	6	-1	5	0	1
Cc1ccc(NC(=O)CSc2ncn[nH]2)cc1	3	7	-7	11	-5	19*
Cc1ccccc1/C=C/C(=O)NCC(=O)N1CCC(N(C)C2CCCCC2C)CC1 (centres undefined)	27*	-13	-10	6	-24	0
S=c1[nH]c2cc(Br)cnc2[nH]1	4	-12	-3	26*	0	1
COc1ccc(CNC(=O)c2cc3c(C)nc4ccccc4c3o2)c(OC)c1	37*	2	-5	15	-19	8
CN(CCc1ccccc1)C(=O)c1cccc(NC(=O)Cc2cccc(NC(=O)C3CCN(C(=O)C4CCC4)CC3)c2)c1	-10	6	-3	-6	6	0
CCOC(=O)c1sc(NC(=O)Nc2cccc(Cl)c2)cc1C	43*	-6	3	39*	-18	18*
SMILES	M1 antag	CHO-K1 Ca PAM	M1 ag	CHO-K1 Ca antag	M1 PAM	CHO-K1 Ca ag
COc1ccc(NC(C)=O)cc1S(=O)(=O)N1CCN(Cc2cccs2)CC1	-10	11	6	-11	24*	1
Cc1ccc(N(C)C(=O)N2CCN(S(=O)(=O)c3ccc(C)cc3)CC2)cc1	-15	-13	19*	-7	25*	1
CCOC(=O)N1CCN(C(=O)c2ccc3c(c2)NC(=O)/C(=C\c2ccc(OC)c(OC)c2)S3)CC1	52*	11	-14	-21	-41	4
CCn1c(SCC(=O)Nc2ccc(N3CCOCC3)cc2)nnc1-c1ccncc1	-14	-10	-2	-1	6	0
COc1ccc(C2CC(c3cccs3)=NN2C(=O)CSc2nncn2C)cc1OC (centres undefined)	-15	1	-6	-13	9	0
O=C(Nc1ccc(SC(F)F)cc1)c1ccc2nccnc2c1	24	-11	-3	-1	-24	17*
N#CCc1c(C#N)c(N)nc(N2CCN(C=O)CC2)c1C#N	6	-8	-5	24*	-11	0
S=C(NCc1ccncc1)Nc1cc(Cl)cc(Cl)c1	5	-14	13	27*	5	13
COc1ccc(/C=C2\CN(Cc3ccccc3)C/C(=C\c3ccc(OC)cc3OC)C2=O)c(OC)c1	29*	4	0	9	-7	4
Cc1ccc(NC(=O)CN2CCc3cc4c(cc3C2C)OCCCO4)cc1C (centres undefined)	0	24	-3	-5	0	2
Cn1c(=O)c2c(nc(N3CCCCCC3)n2CC(=O)c2ccccc2)n(C)c1=O	-35	20	-1	-7	12	0
CC(OCCN1CCCC1)(c1ccc(F)cc1)c1ccc(F)cc1	92*	13	-8	-6	-20	2
Cc1ccc2c(c1)NC(=O)C(CC(=O)NCCN(CC(C)C)CC(C)C)O2 (centres undefined)	28*	16	-14	0	-19	0
O=C(c1cccc(C(=O)N2CCN(Cc3ccccc3)CC2)c1)N1CCN(Cc2ccccc2)CC1	-12	7	-2	-4	4	1
c1ccc(-c2cncnc2)cc1	3	-9	-1	6	0	0
OCCN(Cc1cccnc1)Cc1ccccn1	59*	20	-8	-17	-29	0
O=[N+]([O-])c1cccc(C(O)C23CN4CN(CN(C4)C2)C3)c1 (centres undefined)	2	-19	-4	10	11	0
CCCCn1c(N)c(N(C)C(=O)c2cn(-c3ccccc3)nc2-c2ccccc2)c(=O)[nH]c1=O	-11	4	-5	-12	7	0
COc1ccc(/C=C/C2=CC(C)(C)NC(=S)N2)cc1OC	6	-15	2	26*	12	0
CCOC(=O)C(=O)C1=C(N2CCOCC2)/C(=C\c2cccc([N+](=O)[O-])c2)CC1	-9	14	-4	-7	2	0
O=C(CCNC(=O)c1ccc(Br)cc1)NNC(=O)c1ccccc1	-7	15	-2	-10	0	0
CN(CC1CCCN(CCc2ccc(Cl)cc2)C1)C(=O)c1ccoc1 (centres undefined)	12	12	-7	-13	-13	1
CCCNC(=O)c1cc(C2CCCCN2C(=O)c2cc(OC)c(C)c(OC)c2)on1 (centres undefined)	-7	-10	-2	25*	-5	3
